MsrA inhibitor = bovine MsrA enzyme inhibitors, primary screen, biochemical, absorbance, HTS; actives 0.75% (n = 360,000); Methionine sulfoxide reductase A (Bos taurus); inhibition, % at 15.5 µM; purified bovine MsrA, absorbance read-out; AID 651718, 2012; in the data active = inhibition above about 4.5%
PG9 Ab binder = binders of HIV-1 gp120 antibody PG9, primary screen, biochemical, TR-FRET | HIV-1 gp120 / PG9 antibody interaction | TR-FRET gp120-PG9 antibody binding | inhibition, % at 6.7 µM | actives 0.43% (n = 360,000) | AID 624416, 2012; in the data active = inhibition above about 8.5%
sPLA2-III inh = human group III sPLA2 inhibitors, primary screen, biochemical, QFRET, BODIPY PC-A2 liposome substrate | QFRET BODIPY PC-A2 liposome hydrolysis, fluorescence | inhibition, % at 12.2 µM | actives 0.56% (n = 370,000);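 active = inhibition above mean plus 3 SD of compounds lying within the high and low control bounds, cut at about 19% in these data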
Target sequence (Q9NZ20 whole entry, looked up): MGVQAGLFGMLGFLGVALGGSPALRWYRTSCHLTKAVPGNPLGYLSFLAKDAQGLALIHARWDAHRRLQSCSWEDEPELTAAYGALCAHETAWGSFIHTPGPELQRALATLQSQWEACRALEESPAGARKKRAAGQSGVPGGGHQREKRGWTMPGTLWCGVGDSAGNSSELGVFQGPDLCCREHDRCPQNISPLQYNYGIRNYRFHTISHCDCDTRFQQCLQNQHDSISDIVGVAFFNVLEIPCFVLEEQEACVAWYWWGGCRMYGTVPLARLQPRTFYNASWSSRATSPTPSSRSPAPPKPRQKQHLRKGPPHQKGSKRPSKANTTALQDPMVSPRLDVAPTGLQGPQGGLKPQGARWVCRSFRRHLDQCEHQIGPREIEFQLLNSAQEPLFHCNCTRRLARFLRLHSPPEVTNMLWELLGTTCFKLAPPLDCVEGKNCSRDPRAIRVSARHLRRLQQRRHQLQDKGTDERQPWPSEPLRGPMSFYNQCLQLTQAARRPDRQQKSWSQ
bovine MsrA act = bovine MsrA enzyme activators, primary screen, biochemical, absorbance, HTS; actives 0.3% (n = 360,000); AID 602163, 2012; Methionine sulfoxide reductase A (Bos taurus); activation, % at 10.6 µM; purified bovine MsrA, absorbance read-out; in the data active = activation above about 7.5%
rCAG binder = binders of r(CAG) RNA repeats, primary screen, biochemical, fluorescence; r(CAG) RNA repeat, TO-PRO-1 dye displacement fluorescence; inhibition, % at 3 µM; actives 1.3% (n = 370,000);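 active = inhibition above the plate cutoff, the mean of all test compounds on that plate plus 3 SD, cut at about 35% in these data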;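 also: higher means more dye released from RNA so lower well fluorescence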
rCAG binder conf = small molecules binding CAG repeat RNA – biochemical, fluorescence, confirmation. shares compounds with rCAG binder. r(CAG) RNA repeat, TO-PRO-1 dye displacement fluorescence. inhibition, % at 3 µM. actives 70% (n = 4,300). AID 652065, 2013;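 active = inhibition above a per-plate cutoff, the mean inhibition of sample wells plus 3 SD, cut at about 35% in these data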;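 also: loss of TO-PRO-1 fluorescence as compound displaces dye from 1x1 AA loop RNA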
dCAG dye counter = displacement of TO-PRO-1 from CAG DNA duplex, counter-screen for rCAG RNA repeat binder project, biochemical, fluorescence, TO-PRO-1 dye, d(CAG) DNA oligo | shares compounds with rCAG binder | d(CAG) DNA oligo TO-PRO-1 dye displacement | inhibition, % at 3 µM | actives 94% (n = 4,300) | AID 652068, 2013;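 active = inhibition above its plate's cutoff, the mean test-well inhibition plus 3 SD, cut at about 4.8% in these data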;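 also: hits displace the dye from DNA and so lower well fluorescence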
dCAG dye DR = inhibitors of DNA CAG/GTC TO-PRO-1 complex, dose response, counter-screen for rCAG RNA repeat binder project, biochemical, fluorescence, TO-PRO-1 dye; actives 20% (n = 250); shares compounds with rCAG binder; DNA CAG/GTC duplex TO-PRO-1 dye displacement fluorescence; IC50, µM; in the data active = IC50 below about 10 µM
A number is an active result; – = inactive; · = no result given. The list is not random: actives were taken first. Their share in the collection is about 3.2%.

SMILES	MsrA inhibitor	PG9 Ab binder	sPLA2-III inh	bovine MsrA act	rCAG binder	rCAG binder conf	dCAG dye counter	others
C[C@@H]1O[C@@H](n2c3ccc(Cl)cc3c3ccc4c5cc(Cl)ccc5[nH]c4c32)[C@H](O)[C@H](O)[C@H]1O	·	·	–	·	62	60	42
Cc1noc(NS(=O)(=O)c2ccc(NC(=O)c3cc(S(=O)(=O)Nc4ccc(F)cc4)ccc3Cl)cc2)c1C	–	–	–	–	59.2	51.5	22.8
COc1ccc(/C=N/N=C2/NC(=O)C(CC(=O)O)S2)cc1OS(=O)(=O)c1ccccc1 (centres undefined)	–	–	–	–	–	·	·
COC(=O)[C@]12C[C@H](CC(=O)N3CCN(C(=O)C4CC4)CC3)C(=O)N(Cc3ccco3)C1=C[C@H](C1CCCC1)O[C@@H]2C	·	·	–	·	–	·	·
COC(=O)c1ccc(N2NC(=O)/C(=C/c3ccc(-c4ccc(Cl)c(C(=O)O)c4)o3)C2=O)cc1	–	–	–	–	40.7	68.9	28.8
Cc1c(C(=O)O)oc2ccc(S(=O)(=O)N(CC(C)C)CC(C)C)cc12	–	–	–	–	46.0	–	–
CCCCNS(=O)(=O)/C=C/c1ccc(F)cc1CNC(=O)OC(C)(C)C	·	·	–	·	–	·	·
CSCCC(C(=O)Nc1c(C)cccc1C)N1CCN(c2ccc(F)cc2)CC1 (centres undefined)	–	–	–	–	–	·	·
COc1cc(C=NN2CCN(C(c3ccccc3)c3ccccc3)CC2)cc(OC)c1OC(C)=O	·	·	–	·	–	·	·
COC(=O)C[C@H]1CC[C@H]2[C@H](COc3ccc(NC(=O)c4ccccc4F)cc3C(=O)N2C)O1	·	·	–	·	–	·	·
Cc1ccc(-n2nc(C)c3c2NC2=C(C(=O)CC(C)(C)C2)C3c2ccccc2OCC(=O)O)cc1 (centres undefined)	–	–	–	–	37	41	9.4
C[C@@H]1COc2cc(Br)ccc2S(=O)(=O)N1Cc1cn(CCC2OCCO2)nn1	·	·	–	·	–	·	·
O=C(O)Cc1c[nH]c2cccc(O)c12	–	–	–	–	46	–	13
O=C(NNC(=O)c1ccc2ccccc2c1)c1cccc(Br)c1	–	–	–	–	–	·	·
Cc1cc(/C=C2\C(=N)N3N=C(c4ccco4)SC3=NC2=O)c(C)n1Cc1ccccc1	–	–	–	–	59	69	30	dCAG dye DR=–
Cc1ccccc1OCC(=O)N/N=C/c1sc(=O)n(Cc2cccc(C(=O)O)c2)c1Cl	–	–	–	–	46	40	11
CC(C)C(Sc1nc(-c2ccccc2)cc(-c2ccccc2)c1C#N)C(=O)O (centres undefined)	–	–	–	–	83.2	85.7	51.3
O=C(NC1CCCCN(Cc2cccc(Cl)c2)C1=O)c1cccc([N+](=O)[O-])c1 (centres undefined)	·	·	–	·	–	·	·
N#CC1=C(N)SC(N)=C(C#N)C1c1cccc(Oc2ccccc2)c1	–	–	–	–	60	–	11
Cc1noc(NS(=O)(=O)c2ccc(NC(=O)c3cc(-c4ccccc4Cl)nc4ccccc34)cc2)c1C	–	–	–	–	83.3	75.1	34.2	dCAG dye DR=8.53
CCOc1ccc(C(=O)N/N=C(/C)C2C(=O)c3ccccc3C2=O)cc1	–	–	–	–	–	·	·
C=CCOc1ccccc1C1C2=C(CC(C)(C)CC2=O)Nc2c1c(=O)n(C)c(=O)n2C (centres undefined)	–	–	–	–	–	·	·
CC1(C)Oc2ccc(C(=O)NCCCN3CCCC3)cc2NC1=O	·	·	–	·	–	·	·
COc1ccc(OCC(=O)NC(=S)Nc2ccc(S(=O)(=O)Nc3cc(OC)nc(OC)n3)cc2)cc1	–	–	–	–	52	53	20

Compound activity from PubChem.
